From PubChem BioAssay AID588358 (NMMLSC, 2011)
In all, about 310,000 compounds went through this assay and about 1,500 (0.48%) were called active.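 Rule for the calls: active = binding more than 3 SD below its plate's average and above zero; inconclusive = below that plate limit but binding exactly zero; inactive = the rest.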 This excerpt belongs to a sample that is enriched for actives.

Biological target: Desmoglein-3 (Homo sapiens) (UniProt P32926)
Assay: blockers of anti-DSG3 scFv binding – biochemical, bead-based, flow cytometry, scFv-GFP, primary screen (AID 588358);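 note: hits lower antibody fragment binding to DSG3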
Details: DSG3-coupled beads, at 10 µM, active compounds read low

Desmoglein-3 (Homo sapiens), sequence (P32926 whole entry, looked up, the tested form may be a part): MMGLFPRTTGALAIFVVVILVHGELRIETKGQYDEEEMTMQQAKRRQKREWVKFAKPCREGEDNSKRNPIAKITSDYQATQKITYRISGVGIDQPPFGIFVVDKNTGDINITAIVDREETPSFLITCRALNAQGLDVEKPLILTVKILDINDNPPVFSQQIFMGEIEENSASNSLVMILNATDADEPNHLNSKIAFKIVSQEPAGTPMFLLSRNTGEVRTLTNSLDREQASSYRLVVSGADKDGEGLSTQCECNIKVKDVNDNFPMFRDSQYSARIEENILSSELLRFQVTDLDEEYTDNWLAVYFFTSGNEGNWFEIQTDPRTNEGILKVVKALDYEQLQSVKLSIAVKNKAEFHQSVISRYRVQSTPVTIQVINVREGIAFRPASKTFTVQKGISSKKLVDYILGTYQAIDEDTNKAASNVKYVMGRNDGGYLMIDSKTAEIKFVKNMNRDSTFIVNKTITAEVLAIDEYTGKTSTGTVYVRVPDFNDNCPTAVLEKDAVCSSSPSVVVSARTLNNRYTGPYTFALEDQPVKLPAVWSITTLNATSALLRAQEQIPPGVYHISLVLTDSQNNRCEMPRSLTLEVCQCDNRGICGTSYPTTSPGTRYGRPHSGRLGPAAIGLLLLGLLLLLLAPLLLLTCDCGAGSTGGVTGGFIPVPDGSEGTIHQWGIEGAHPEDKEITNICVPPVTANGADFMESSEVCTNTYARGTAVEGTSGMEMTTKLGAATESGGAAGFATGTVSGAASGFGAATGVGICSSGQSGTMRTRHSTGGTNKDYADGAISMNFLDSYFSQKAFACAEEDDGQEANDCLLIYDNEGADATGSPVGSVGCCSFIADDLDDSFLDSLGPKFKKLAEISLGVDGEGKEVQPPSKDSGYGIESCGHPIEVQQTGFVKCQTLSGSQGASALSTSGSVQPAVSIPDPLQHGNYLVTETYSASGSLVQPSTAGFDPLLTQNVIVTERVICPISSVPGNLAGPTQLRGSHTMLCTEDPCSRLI

SMILES | binding (percent of control)
Clc1cccc(N=C2NN=C(c3ccc4c(c3)OCCO4)CS2)c1 | 97.3% (inactive)
N#CCCN(C(=O)Nc1ccc(Cl)c(Cl)c1)C1CCCCC1 | 105% (inactive)
c1ccc(Cn2nnc3c(NCC4CC4)ncnc32)cc1 | 101% (inactive)
Cc1ccc(NC(=O)N2CCSc3ccccc32)cc1 | 63% (active)
COc1cc2c(=O)n(C)c3ccccc3c2cc1OC | 103% (inactive)
Cc1ccc(C(=O)N2CCCc3ccccc32)c(Cl)c1 | 104% (inactive)
CCOC(=O)c1cc(-c2sc(NC(=O)c3ccccc3)nc2C)n(Cc2ccccc2)n1 | 101% (inactive)
COc1cc(C)c(CN2CCN(C(=O)CCC(=O)c3ccc(C)s3)CC2)cc1OC | 98.2% (inactive)
CCN(CC)CCn1cnc2c1c(=O)[nH]c(=O)n2Cc1ccccc1 | 65.2% (active)
CCOC(=O)c1c(S(=O)(=O)NCC(=O)Nc2ccc(C)cc2)c(C)n(C)c1C | 97.8% (inactive)
O=C(COc1ccc(Cl)cc1)N1CCN(S(=O)(=O)c2ccc(Cl)cc2)CC1 | 66.4% (active)
C/C(=N/NC(=S)Nc1ccccc1)c1ccc2c(c1)OCO2 | 98.1% (inactive)
Cc1nc(-c2ccccc2)sc1C(=O)/C=C/N(C)C | 97.8% (inactive)
CCOC(=O)c1cc(-c2sc(NC(=O)c3ccccc3)nc2C)n(-c2ccc(Br)cc2)n1 | 102% (inactive)
COc1ccc2nc(-c3ccccn3)ccc2c1 | 101% (inactive)
CC1(C)OC(=O)C2=C(CC(c3ccccc3)OC2CCc2ccccc2)O1 (centres undefined) | 109% (inactive)
O=C1CCC(C(=O)N2CCCCO2)CN1Cc1cccc(C(F)(F)F)c1 (centres undefined) | 90.7% (active)
O=C(Cc1cccs1)Nc1nnc(C2CC2)s1 | 125% (inactive)
Cc1cccc(N2CCN(S(=O)(=O)c3ccc(-c4cc(C)no4)s3)CC2C)c1 (centres undefined) | 96.5% (inactive)
COc1ccc(/C=C2\SC(=S)N(CCCC(=O)NC3CCCC3)C2=O)cc1OC | 109% (inactive)
COc1ccccc1NC(=O)C(CC(=O)O)Cc1cc(C)cc(C)c1 (centres undefined) | 96.8% (inactive)
Cc1ccc(S(=O)(=O)N2CCCCC2)cc1NC(=O)c1cccnc1 | 103% (inactive)
CCC(=C/c1sc2ccc3ccccc3c2[n+]1C)/C=C1\Sc2ccc3ccccc3c2N1C | 75% (active)
O=C(c1cc(-c2ccccc2O)on1)N1CCCC1 | 105% (inactive)
CCOC(=O)c1c(NC(=S)SC)sc(C(=O)N2CCc3ccccc3C2)c1C | 100% (inactive)

SMILES | binding (percent of control)
Cc1ccc(Cc2c(-c3ccc(C)cc3)nc3c4ccccc4ccn23)cc1 | 109% (inactive)
O=C(c1cccnc1)N(Cc1ccccc1)C(=O)c1cccnc1 | 86.3% (inactive)
Cc1[nH]c2ccccc2c1C(=O)C(=O)NCc1nnnn1-c1cccc(F)c1 | 110% (inactive)
COc1cccc(/C=N\Nc2nncc(-c3ccccc3)n2)c1 | 90.1% (active)
Cc1cc(C)n(-c2ccc3nncn3n2)n1 | 99% (inactive)
COc1ccc(CCC(=O)N2CCN(S(=O)(=O)c3ccc(OC)cc3)CC2)cc1 | 96.6% (inactive)
COc1ccc(S(=O)(=O)N(C)C)cc1NC(=O)COC(=O)c1n[nH]c2ccccc12 | 98.8% (inactive)
Cn1c(=O)[nH]c(=O)c2c1[nH]c(=S)n2Cc1ccccc1 | 99.1% (inactive)
Cc1cc(-c2ccc(S(=O)(=O)N3CCN(c4cccc(C(F)(F)F)c4)CC3)s2)on1 | 80% (inactive)
O=c1[nH]c(-c2cccs2)nc2ccccc12 | 98.9% (inactive)
CCN(CC)C(=O)C1=C(C)N(Cc2ccc(OC)cc2)C(=O)C(CC(=O)NCCCCc2ccccc2)C1 (centres undefined) | 109% (inactive)
COc1cccc(NC(=O)[C@H](Cc2c[nH]c3ccccc23)NC(=O)[C@@H]2Cc3ccccc3CN2)c1 | 63.9% (active)
Cc1ccc(O/C=C2\OC(=O)c3ccccc32)cc1 | 80.4% (active)
COc1ccc(S(=O)(=O)N2CCC(C(=O)NCCC(=O)NCCc3cccc(F)c3)CC2)cc1 | 99% (inactive)
CCc1ccc(NC(=O)Cn2nnc(C(=O)NCc3ccc(OC)cc3)c2N)cc1 | 106% (inactive)
CSc1ncc(Cl)c(C(=O)Nc2cc(C)ccc2C)n1 | 95% (inactive)
FC(F)(F)C1CCCN(c2nsc3ccccc23)C1 (centres undefined) | 59.3% (active)
NS(=O)(=O)c1ccc(NC(=O)COC(=O)CCc2c[nH]c3ccccc23)cc1 | 96.4% (inactive)
CCCc1ccc(S(=O)(=O)N2CCN(C(=O)c3cc(C)on3)CC2)cc1 | 96.3% (inactive)
CC(=O)Nc1ccc(NC(=O)c2sc3nc4c(c(-c5ccc(C)cc5)c3c2N)CCC4)cc1 | 6.32% (active)
Cc1ccc(-c2nc3ccc(Cl)cn3c2Cc2ccccc2)cc1 | 111% (inactive)
CC(=O)c1c(C)n(-c2ccc(N(C)C)cc2)c2ccc(OCC(N)=O)cc12 | 96.5% (inactive)
CN1OC[C@@H]2CN(C(=O)c3ccc(-c4ccccc4)cc3)[C@H](c3ccc(-c4cccc(F)c4)cc3)C[C@@H]21 | 98.8% (inactive)
COc1ccccc1C(=O)NC(=S)Nc1ccc(N2CCOCC2)cc1 | 101% (inactive)
